59 compounds from ChEMBL document CHEMBL3988442, “University of Dundee, Small-Polar-MMV Screening Library” (2021) can be followed below.

Where “and” joins values, the source holds several entries; their conditions need not be identical. Equal entries are not always repeated. About 290 (0.85%) of roughly 34,000 compounds showed an effect of 50% or more. This is one part of a sample in which strong results are shown more often than they occur.

This experiment has as its system Plasmodium falciparum. The experiment is described as follows: Plasmodium falciparum sporozoite viability assay. The experiment is classed as functional, organism-based. Further details: scale not given: in the data most compounds retested in dose-response had high values.

In the case of `Cc1nccn1CC1CCCN1S(=O)(=O)Cc1ccc(F)cc1` (centres undefined), the “Percent Effect” value is given as 5.478%.
On the same count and under the same terms, in the case of `O=C(c1cc(=O)c(OCc2ccccc2)co1)N1CCSCC1` it was -8.629%; in that of `Cc1cc(C(=O)N2CCCC(n3cncn3)C2)no1` (centres undefined), 2.312%; in that of `O=C(CN1CCCC1c1noc(C2CC2)n1)NCCc1ccsc1` (centres undefined), 13.6%.
For `OCC1CCCN1c1cc(NCCc2ccccn2)ncn1` (centres undefined), for the setting “10 mM as filed; unlikely as a test dose”, the “Percent Effect” value is 91.05% and 79.59%.
Still for that read-out and setting: in the case of `c1coc(-c2noc(CN3CCc4c(ncn4C4CC4)C3)n2)c1` it was 9.104% and 3.38%.
Same read-out and setting: in the case of `O=C(c1ccc(C2CCCO2)s1)N1CCOCC1` (centres undefined) it was -24.05% and -11.59%.
Take `N#Cc1cc(NC(=O)c2ccccc2)ccc1N1CCC(O)CC1`: the “Percent Effect” value was -10.71%.
With `Cc1cc(C)n(C(=O)Cn2nc(C)c(I)c2C)n1`, the “Percent Effect” value is -1.053%.
Regarding `COc1ncccc1CN1CCC2(CC1)CC(OCC1CC1)CO2.O=C(O)C(F)(F)F` (centres undefined), the “Percent Effect” value is given as 8.839%.
Regarding `O[C@H]1CN(Cc2c[nH]nc2-c2ccccc2)CC[C@@]12CCCO2`, the “Percent Effect” value is 16.42%.
In the case of `CC(NCC1=Cc2cc(Cl)ccc2OC1)c1nnc2n1CCCC2` (centres undefined), the “Percent Effect” value is listed as -0.2255%.
As to `CCC(=O)N1CCCC1(C)c1nc(C)no1` (centres undefined), the “Percent Effect” value is 15.01%.
Take `COCCN(Cc1cccc(C#N)c1)Cc1nc(C)no1`: the “Percent Effect” value (10 mM as filed; unlikely as a test dose) is 48.82% and 52.01%.
Turning to `O=C(O)C(F)(F)F.O=C(c1ccccc1)N1CCCC2(CCN2Cc2cccc(F)c2)C1` (centres undefined), the “Percent Effect” value was 4.203%.
For the compound `Cc1nc(-c2nc(C(=O)NC3CC3)c3ccccn23)cn1C(C)C`, the “Percent Effect” value (10 mM as filed; unlikely as a test dose) is 58.89% and 55% and 41.86%.
Regarding `CC(C)N(C)S(=O)(=O)c1ccc2c(c1)CCN(C(=O)c1cnccn1)C2`, the “Percent Effect” value was -1.97%.
The same measure, in the same setting: then `COCCS(=O)(=O)N(Cc1cscn1)c1ccccc1`, with 1.643%.
For the compound `CN1CCN(C2CCN(c3cnc4ccccc4n3)CC2)C1=O`, the “Percent Effect” value (10 mM as filed; unlikely as a test dose) was 71.66% and 96.44% and 85%.
With `CCSCCNC(=O)c1cnc(-c2ccccc2)nc1O`, the “Percent Effect” value is on record as 2.095%.
In the case of `CC(=O)Nc1nc(C(=O)N2CCCC(n3cncn3)C2)cs1` (centres undefined), the “Percent Effect” value (10 mM as filed; unlikely as a test dose) was 82.11% and 81.18% and 79.89%.
Regarding `Cc1ccc(CNC2CCCc3c2cnn3C)s1.Cl` (centres undefined), the “Percent Effect” value (10 mM as filed; unlikely as a test dose) is -10.87% and -25.98% and -25.69%.
On the same count and under the same terms, in the case of `CC(=O)N1CCN(Cc2coc(-c3cccc(F)c3)n2)CC1` it was -29.73% and -43.84% and -27.15%; in that of `Cc1ccc(-c2ccc(C3CNCCO3)nc2)cc1.Cl` (centres undefined), 90.92% and 91.35% and 89.87%.
`NC(=O)C1CCN(Cc2csc(-c3ncccn3)n2)CC1`: the “Percent Effect” value (10 mM as filed; unlikely as a test dose) is -22.27% and -16.43% and -15.46%.
Still for that read-out and setting: then `CSc1ccc(-c2nc(CN3CCC(NC(C)=O)CC3)c(C)o2)cc1`, with 0.03712% and -0.9585% and 6.229%.
In the case of `CCNC(=O)c1cc(OC)c2cc(F)cc(C)c2n1`, the “Percent Effect” value was 1.557%.
Consider `COCCNC(=O)C1(CCCc2cccnc2)CCCN1C` (centres undefined), for which the “Percent Effect” value came out at 16.89%.
Same read-out and setting: in the case of `CC(C)CN(C)Cc1nc2c(cnn2C)c(=O)[nH]1` it was 7.587%.
`COc1cccc(CN2CCCCCC2c2sccc2C)c1O` (centres undefined): the “Percent Effect” value (10 mM as filed; unlikely as a test dose) is 49.38% and 41.71%.
In the case of `CN1CCN(Cc2ccc(-c3ccc(-c4ccn[nH]4)cc3)nc2)CC1`, where the note is “10 mM as filed; unlikely as a test dose”, the “Percent Effect” value is 56.12% and 32.6%.
Consider `COc1ccc(NC(=O)NC(C)c2nc[nH]n2)cc1` (centres undefined), for which, where the note is “10 mM as filed; unlikely as a test dose”, the “Percent Effect” value is -24.45% and -7.709% and -11.14%.
Still for that read-out and setting: in the case of `CC(Nc1nccc(CCC(F)(F)F)n1)c1nc(-c2ccncc2)no1` (centres undefined) it was -11.17% and -18.73%.
Take `Cc1ccc(NC(=O)CSCc2cccnc2)nc1`: the “Percent Effect” value (10 mM as filed; unlikely as a test dose) was -29.55% and -38.68%.
Still for that read-out and setting: in the case of `CCn1cc(NC(=O)Nc2ccc3c(c2)OCCO3)cn1` it was 64.15% and 57.73% and 68.6%.
In the case of `CNc1ccc(C2CN(c3cc(C)nc(N)n3)CCO2)nc1` (centres undefined), the “Percent Effect” value is given as 20.28%.
On to `CC(=O)N1CCN(C(=O)Nc2cnc3c(cnn3C(C)C)c2)CC1`, for which the “Percent Effect” value is on record as 25.32%.
As for `c1ccc2sc(CN3CCCC3c3noc(C4CC4)n3)nc2c1` (centres undefined), the “Percent Effect” value (10 mM as filed; unlikely as a test dose) was 57.55% and 55.22% and 51.03%.
The same measure, in the same setting: in the case of `NC(=O)C1CN(c2ccc(Br)cn2)CCO1` (centres undefined) it was -39.17% and -33.44%; in that of `COCCN(C)c1ccc(NCc2cccnc2)nc1`, 21.13% and 22.11%.
For `CCN(CC)CCCNCc1cc2cc(C)cc(C)c2[nH]c1=O`, the “Percent Effect” value was 11.75%.
On the same count and under the same terms, in the case of `CCOc1ccc(CCCC(=O)N2CCC(C(=O)NC)C2)cc1C` (centres undefined) it was -7.967%.
For the compound `Cc1cccnc1C(Cc1ccsc1)NCc1cnc(N(C)C)nc1` (centres undefined), the “Percent Effect” value is on record as -1.422%.
Still for that read-out and setting: then `CN(C)CCNC(=O)c1sc2ccccc2c1C1CCC(CN)CC1.Cl` (centres undefined), with 13.87%; and `Cn1cc(CN2CC[C@H](O)[C@@H]2Cc2ccncc2)cn1`, with 14.17%.
On the same count and under the same terms, then `CN1CCC(c2n[nH]cc2-c2ccnc(N)c2)C1` (centres undefined), with 2.531%.
Turning to `c1ccc(-c2nc(CN3CCOC(Cn4cncn4)C3)cs2)cc1` (centres undefined), where the note is “10 mM as filed; unlikely as a test dose”, the “Percent Effect” value is 57.17% and 32.5% and 36.71%.
As for `CCC(=O)Nc1ccc(N2CCC(OC)CC2)c(C(F)(F)F)c1`, the “Percent Effect” value was 1.93%.
Consider `CC(C)(C(=O)N[C@@H]1CCC[C@@H](O)[C@@H]1O)c1cccc(F)c1`, for which the “Percent Effect” value is recorded as 7.186%.
`COc1ccc(Br)c(C(=O)NCC2CC2)c1`: the “Percent Effect” value is 3.186%.
As to `Cc1nc2cc(O)nn2c(C)c1CCC(=O)NCc1cc(Br)cs1`, the “Percent Effect” value is 3.643%.
On the same count and under the same terms, in the case of `Cc1oncc1C(=O)N1CC[C@H]2[C@@H]1CCC(=O)N2CC1CCOCC1` it was 5.199%.
`CCOCC1CN(C(=O)c2ccncn2)Cc2cnn(CC)c21.O=C(O)C(F)(F)F` (centres undefined): the “Percent Effect” value was determined as -5.589%.
Turning to `CNS(=O)(=O)Cc1cccc(CNC(=O)Nc2cn[nH]c2)c1`, the “Percent Effect” value was 3.105%.
Regarding `CN1CCN(Cc2ccc(-c3ccc(C(N)=O)cc3)nc2)CC1`, the “Percent Effect” value (10 mM as filed; unlikely as a test dose) is -29.68% and -21.28%.
For `c1cncc(-c2noc(CN3CCc4cncnc4C3)n2)c1`, the “Percent Effect” value is recorded as 1.959%.
In the case of `c1ccc(-c2noc([C@@H]3Cc4nc[nH]c4CN3)n2)cc1`, the “Percent Effect” value (10 mM as filed; unlikely as a test dose) was 8.153% and 22.58%.
Still for that read-out and setting: then `CN(C)c1cccc(C(=O)NCC(O)c2cccs2)c1` (centres undefined), with 12.86% and 4.207%; and `Cn1c(C2CC2)nc2c1CCN(Cc1nc3ccccc3s1)C2`, with 48.9% and 53.74%.
